Hits are enriched below; roughly 1.2% of the tested compounds scored in any of these assays.
GALR2 antag – GALR2 (human) receptor antagonism; GALR2-expressing cells, antagonist mode; O43603; AID 828; inhibition, % at 4 µM; 140,000 tested, 0.39% active;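 also: cells stimulated with galanin 1-16 at roughly its EC80; 0% = agonist challenge control and 100% = basal control without agonist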
Target sequence (O43603 whole entry, looked up): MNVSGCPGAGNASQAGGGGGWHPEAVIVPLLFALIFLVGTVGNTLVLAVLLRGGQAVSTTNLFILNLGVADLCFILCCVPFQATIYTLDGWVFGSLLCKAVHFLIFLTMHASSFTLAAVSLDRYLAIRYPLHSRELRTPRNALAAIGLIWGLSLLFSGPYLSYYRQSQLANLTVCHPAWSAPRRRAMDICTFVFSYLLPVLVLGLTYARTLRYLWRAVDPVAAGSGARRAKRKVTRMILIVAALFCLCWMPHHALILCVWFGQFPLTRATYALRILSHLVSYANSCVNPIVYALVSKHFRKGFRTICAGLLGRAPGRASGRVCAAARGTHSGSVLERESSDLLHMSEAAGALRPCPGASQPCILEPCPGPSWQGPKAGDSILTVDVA
S1P2 antag – blocks the human S1P2 receptor; O95136; cell-based S1P2 antagonist assay, inhibition at 5 uM; inhibition, % at 5 µM; 97,000 tested, 0.21% active; AID 736; in the data active = inhibition above about 45%;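 also: CRE beta-lactamase reporter cells expressing human S1P2 stimulated with S1P; 0% = agonist at EC80 alone and 100% = agonist plus reference antagonist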
S1P2 agonist – activates the human S1P2 receptor; AID 729; O95136; activation, % at 4.5 µM; S1P2-expressing cell line, agonist reporter read-out; 97,000 tested, 0.46% active; in the data active = activation above about 16%;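 also: 0% = vehicle low control and 100% = maximal reference agonist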
GALR2 ag – activates the human galanin receptor 2 | 140,000 tested, 0.48% active | activation, % (test concentration not listed) | GALR2-expressing cells, agonist activation read-out | AID 803 | O43603; in the data active = activation above about 5%, passing the limit was not always enough;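 also: 0% = vehicle buffer wells and 100% = reference agonist at full effect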
GALR2 blk conf – GALR2 (human) antagonism confirmed | inhibition, % at 4 µM | AID 866 | shares compounds with GALR2 antag | 480 tested, 60% active | GALR2-expressing cells, antagonist mode, inhibition;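 also: cells stimulated with galanin at about its EC80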
BLA inhib ctr – counter-screen for GALR2 antagonists: beta-lactamase reporter inhibitors; shares compounds with GALR2 antag; CHO NFAT-BLA reporter, beta-lactamase FRET, thapsigargin-stimulated; inhibition, % at 4.2 µM; 480 tested, 36% active; AID 867;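 active = inhibition above the mean inhibition across tested compounds plus 3 SD, cut at about 27% in these data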;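 also: 0% = 500 nM thapsigargin stimulated wells and 100% = unstimulated BSA only wells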
Numbers without * were called inactive; . = not tested or not shown. Rule as the data show it, unless noted: active = inhibition above about 27%; inactive = the rest.

SMILES	GALR2 antag	S1P2 antag	S1P2 agonist	GALR2 ag	GALR2 blk conf	BLA inhib ctr
O=C(NC(Cc1ccccc1)C(=O)Oc1ccc2c(C(F)(F)F)cc(=O)oc2c1)OCc1ccccc1 (configuration not stated)	32*	.	.	0	20	23
CCN(CC)c1ccc(/C=N/Nc2nc3ccccc3[nH]2)c(O)c1	43*	3	1	0	45*	15
CN(C(=S)NC1CCCCC1)C1(c2ccccc2Cl)CCCCC1=O (configuration not stated)	27*	.	.	0	34*	8
Cc1cccc(CSc2cccc3cccnc23)c1	29*	29	-5	-1	24	19
O=C(CSc1ccc(Cl)cc1)N1CCOCC1	29*	-5	-5	-2	-2	-4
COc1ccc(CN(CCC(c2ccccc2)c2ccc(OC(C)C)cc2)C(=O)CCl)cc1OC (configuration not stated)	-5	.	.	-3	.	.
COc1ccc(CCn2c(=N)c(C(=O)NCc3ccco3)cc3c(=O)n4ccccc4nc32)cc1	1	15	-2	0	.	.
Cc1ccc(C(C)C)c(OCC(=O)Nc2ccc(Cl)cn2)c1	0	-12	-1	2	.	.
O=[N+]([O-])c1cc(C=Nc2ccc3ccccc3c2)ccc1Br	33*	.	.	-2	13	5
COc1ccccc1S(=O)(=O)Nc1ccc2cn[nH]c2c1	27*	.	.	-2	20	10
CCOC(=O)c1cccc2c(=O)c(C(=O)c3ccc(Cl)cc3)c(C(=O)OC)[nH]c12	4	.	.	-1	.	.
Cc1cccc(NC(=O)c2ccccc2NC(=O)C2CCCCC2)c1C	42*	-8	-3	-2	10	16
Nc1nn(-c2ccccc2)c(N)c1N=Nc1ccccc1	28*	.	.	-1	16	9
O=c1cc(-c2c(F)c(F)c(F)c(F)c2F)oc2ccccc12	8	16	1	-2	.	.
CC(=O)Oc1ccc2cc(-c3nc4ccccc4n3C)c(=O)oc2c1	37*	15	38*	23*	23	30*
CC1=C(C)CS(=O)N(c2ccc(S(N)(=O)=O)cc2)C1 (configuration not stated)	30*	0	-1	-1	28*	11
CCOC(=O)C(=Cc1cc(=O)c(OC)co1)C(=O)OCC	41*	.	.	-2	67*	58*
CCOC(=O)Nc1ccc2c(c1)N(C(=O)CCN1CCN3CCCC3C1)c1ccccc1CC2 (configuration not stated)	21	2	-4	-1	.	.
Cc1ccnc(N2C(=O)c3cccc4c([N+](=O)[O-])ccc(c34)C2=O)c1	36*	52*	2	3	42*	40*
O=C(OCn1ncc(Cl)c(Cl)c1=O)c1ccccc1Cl	95*	84*	-3	-3	93*	82*
COc1ccc(C2(O)CCN(C(=O)NC3CCCCC3)CC2)cc1	7	-6	-3	-1	.	.
CCNC(=O)COc1ccc(C=O)cc1OC	66*	.	.	0	5	-6
CCOCCCNc1ncnc2c1[nH]c1ccccc12	29*	20	-5	-1	25	16
CCCCOCCCNc1ncnc2c1[nH]c1ccccc12	47*	29	-1	-1	31*	23
CC(C)(C)NC1=CC(=O)OC12CCCCC2	-14	22	0	0	.	.
SMILES	GALR2 antag	S1P2 antag	S1P2 agonist	GALR2 ag	GALR2 blk conf	BLA inhib ctr
CCOc1ccc(S(=O)(=O)Nc2ccccc2C(=O)NCC2CCCO2)cc1 (configuration not stated)	4	17	-6	-3	.	.
Cc1ccccc1Nc1nc2ccccc2s1	9	.	.	-1	.	.
CCC1(C(=O)OC)NC(c2ccco2)C2C(=O)N(c3ccc(C)cc3)C(=O)C21 (configuration not stated)	30*	0	-5	-3	7	2
COc1ccccc1C(=O)Nc1ccccc1C(=O)N1CCCC1	-7	17	-2	-1	.	.
CC(=O)/C=C/n1c(=S)oc2ccccc21	42*	.	.	-2	77*	65*
Cc1nc2sccn2c1-c1csc(NCc2ccccc2)n1	27*	41	-7	-2	24	-1
CCCN1C(=O)/C(=C/c2ccc(C)o2)SC1=Nc1ccc(OC)cc1	-9	3	-10	-2	.	.
COC(=O)c1sccc1NC(=O)CN(C)NS(=O)(=O)c1ccc(Cl)cc1	10	11	-4	-2	.	.
Cc1ccc(S(=O)(=O)c2c(N)n(/N=C/c3ccco3)c3nc4ccccc4nc23)cc1	-10	-9	-5	-1	.	.
COc1ccc(NC(=O)c2cc(S(=O)(=O)N(C)C)ccc2N2CCCC2)cc1Cl	28*	.	.	-1	2	0

Screens (PubChem BioAssay)
